36 compounds from PubChem BioAssay (NCI) can be followed below.

This is part of a sample that, as a whole, favours compounds with a hit. Of some 83,000 tested, about 20% had one in any assay.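 Results are percent growth after 48 hours of single-concentration exposure. 100 means growth as in untreated cells, lower positive values show inhibition; negative values down to -100 show cell death.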 Activity calls are given as the source filed them. The calls were made as follows: active = growth percent below 10; inactive = the rest.

The assay has as its system HCC-2998 colon. Nature of the assay: NCI-60 one-dose screen, 48 h (100 = growth as untreated, 0 = no growth, -100 = all killed). The note with it: 10 µM unless noted.
For `O=[N+]([O-])c1cc([N+](=O)[O-])c(NN=C(c2ccc(O)cc2)c2ccc(O)cc2)cc1Cl`, the growth is -93.5% (active).
The value for `O=C(N/N=C/c1c(Cl)cccc1Cl)c1cccc(Nc2ccnc(C(F)(F)F)c2)c1` was 89.1% (inactive); that for `O=[N+]([O-])c1cc([N+](=O)[O-])c(C(F)(F)F)cc1NN=C(c1ccc(O)cc1)c1ccc(O)cc1` was -55.5% (active); that for `N/C(=N\c1nc2ccccc2[nH]1)NC(=O)Cc1cccc2ccccc12` was 103% (inactive).
The figure for `CCN(CC)CCCC(C)Nc1ccnc2cc(Cl)c(SCc3ccccc3)cc12` (stereo unspecified) is -84.1% (active).
The figure for `O=C(Oc1ccc(Cl)cc1[N+](=O)[O-])Oc1ccc(Cl)cc1[N+](=O)[O-]` is 108% (inactive).
With `C[C@@H](NC(=O)[C@@H](CC(=O)N1CCC(N2CCCCC2)CC1)N1C(=O)[C@@H](N2C(=O)OC[C@@H]2c2ccccc2)[C@H]1/C=C/c1cccc(Cl)c1)c1ccccc1`, the growth was 28.5% (inactive).
The value for `COc1ccc2c3ccnc(C(F)(F)F)c3n(CCCCN)c2c1` was 95.7% (inactive); that for `CCOC(=O)c1c[nH]c2cc(OCC3CC3)c(OCC3CC3)cc2c1=O` was 107% (inactive); that for `COc1ccc(-c2nc3ccccn3c2/C=C/C(=O)c2cc(OC)c(OC)c(OC)c2)cc1OC` was 16.4% (inactive).
The figure for `NC(=S)Cc1ccccc1` is 107% (inactive); for `CC(C)C1=NOC(=O)C1=Cc1cn(-c2ccccc2)nc1-c1cccc([N+](=O)[O-])c1` it is 87.3% (inactive).
The figure for `O=c1c2c3c(sc2n2cnnc2n1Cc1ccccc1)CCCC3` is 105% (inactive); for `COc1cc(C)cc2oc3oc(=O)c(C(=O)c4cc5cc(Br)ccc5o4)cc3c(=O)c12` it is 110% (inactive); for `COc1ccc(OC)c([N+](=O)[O-])c1C(=O)CNC(C)=O` it is 101% (inactive).
For `COc1cc(C(=O)/C=C/c2c(-c3ccc(F)cc3)nc3sccn23)cc(OC)c1OC`, the growth was 73.1% (inactive).
The figure for `CC(C)c1ccc(C(=O)Nc2nc3ccc(O)cc3s2)cc1` is -8.31% (active).
The figure for `C=C(C)C1CCC2(C(=O)O)CCC3(C)C(CCC4C5(C)CCC(OC(=O)NCc6ccccc6)C(C)(C)C5CCC43C)C12` (stereo unspecified) is 51.3% (inactive); for `CCOC(=O)c1ccc2nc(-c3c(C)nn(-c4ccccc4)c3N3CCOCC3)[nH]c2c1` it is 95.9% (inactive).
The value for `Nc1nc(SCc2cccc([N+](=O)[O-])c2)c2[nH]cnc2n1` was 112% (inactive); that for `COc1ccc2nc3c(cc2c1)C(=O)CC(c1ccccc1)C3` (stereo unspecified) was 91.3% (inactive); that for `CCCC[C@@H](C=O)NC(=O)[C@H](CC(C)C)NC(=O)[C@H](CC(C)C)NC(=O)OCc1ccccc1` was -74.1% (active).
Take `O=C(N/N=C/c1ccc([N+](=O)[O-])cc1)c1ccc(Br)o1`: the growth is 107% (inactive).
Turning to `CSc1nc2sc3cc(Cl)c(Cl)cc3n2c(=N)c1C#N`, the growth was 106% (inactive).
The figure for `Cn1c(=O)c(C#N)c(-c2ccco2)n2c(S(=O)(=O)Cc3ccccc3)nnc12` is 102% (inactive); for `Nc1ccc2c(c1)Cc1cc(NC(=O)C(F)(F)F)ccc1-2` it is 105% (inactive); for `NC(=O)c1c(NC(=O)COC(=O)Cc2ccccc2F)sc2c1CCC2` it is 114% (inactive).
The figure for `Cc1cccc([N+](=O)[O-])c1I` is 101% (inactive).
The figure for `COc1ccc2nc3ccccc3c(NCCNCCO)c2c1` is -72.5% (active); for `Cc1cc(NN=C(c2ccc(O)cc2)c2ccc(O)cc2)c([N+](=O)[O-])cc1[N+](=O)[O-]` it is 61.9% (inactive); for `N#Cc1c(Cl)nc(SCC2CO2)nc1-c1ccccc1` (stereo unspecified) it is 111% (inactive).
Consider `CCCCCCCCCCCCCCNC(=O)Nc1ccc(Cl)c(Cl)c1`, for which the growth was 14.5% (inactive).
The value for `O=C1NC(=O)c2cc([N+](=O)[O-])cc3cccc1c23` was 107% (inactive); that for `CCN(CC)CCSC(=O)C(O)(c1ccccc1)C1CCCC1` (stereo unspecified) was 90.3% (inactive); that for `CCC(Br)(CC)C(=O)c1ccc(OCC(=O)O)c(Cl)c1Cl` was 91.5% (inactive).
Turning to `COc1ccc(C2CC(c3cc(OC)c(OC)c(OC)c3)=NN2C(C)=O)cc1OCC(=O)Nc1nc2ccc(C(F)(F)F)cc2s1` (stereo unspecified), the growth is 92.3% (inactive).
